Measured values from the supplement of paper PMC6555819.

test system: RARa:RXR (NR concentration 270 nM, RXRa partner concentration 90 nM); assay: PBM binding z-score (relative to random genomic background probes); higher = stronger binding; sequences stand for … in GC…GCGATTGACAGCGTAGAATGAAGG
In short: (§1)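 Binding buffer was PBS pH 7.4 with 2% milk, 0.02% Triton X-100, 1 mM DTT, 0.2 mg/mL BSA and 0.4 mg/ml salmon testes DNA. In it, ligand-free nuclear receptor dimers were incubated 1 h on custom Agilent 4×180K protein-binding microarrays carrying double-stranded probes. Antibodies against each partner (one per run) detected binding, and z-scores were calculated against random background probes after regression normalization of scanned fluorescence.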

| Sequence | PBM binding z-score |
| --- | --- |
| ACTGGGAGGACAAAGGTCAGAGCTACGCCAGTGA | 5.46 |
| CGTCCAAGGTCTATGCTAGGTCAGTGAAAGCATT | 1.03 |
| TCGAGAAGGTTACCAATGGGGCATTCAGCTTTCT | 1.49 |
| GCATATAGGTAATACAAGCTGAAAGTCCGATTGT | 0.243 |
| TCTTGTAGATCAACAAGAGGTTAAGAAAGATCGA | 1.63 |
| ACTAGCAGGCCATGGGTCACTCAAGATTAGTCCG | 1.56 |
| CGAACTAGGTAAGAACAGGACAGTGAAGGATGAT | -0.362 |
| ACTAGTTCGTCAGCTGAGGTCACACACAATTCGG | 4.66 |
| TAGCCTGGGTCATTGGGCCAGTATAGTACGCATC | 2.07 |

test system: RARa homodimer (NR concentration 270 nM); assay: as above
In short: as §1

| Sequence | PBM binding z-score |
| --- | --- |
| TCTCGGAGGACACGAAAGGCCAGAGCTCGACATC | -0.569 |
| TGTCAAAGTTCAAAGGTAACGGAAGTATCCACAC | 1.65 |
| GCTGCTAGATCAGGTTGGTCAGCTAACGGGTACG | -1.48 |
| TCATATAGGTAAATCCTAGGTGAAAGTCCGATCT | 0.51 |
| GCTTACGGGTCAAAGGCTATAGCATGAATAGAAT | -0.0609 |
| TCAAGTAGGTTAGGGGCATTCAGAATGGCGTCGA | 0.676 |
| ATCTCAAGGTAACAAGTTCAGTGAAAGAGAGGAC | 1.14 |
| CCGACTGGGGCAGAAAGGTTACTATACCATCCGG | -0.156 |
| CTCGAAAGGTCGTGCTCAGGTGCGTATACCAAAC | -0.163 |
| CCGACTGGGGCATAAGGGTACCATAAGCCAGCCC | -0.606 |
| TGTCAAAGTTGAAAGGTAACGTAAGTATCCACAC | 0.0354 |
| TCGAGTAGGTAAGGGGCATTCAGAATGGCGTCGA | -0.369 |
| CCTACTGGGCCATTCAGAGGTCATTGGTCATATG | 0.727 |
| CAAACTAGGTCAAAGTCAAAGTCGGTTTGTGCCA | 0.68 |
| CAAACTAGGTCAAGAGGTCAACGTCCGCTTCCCG | 4.74 |
| CATACAGGGTCAGCTAGGCCAGAGTCGGGACGGC | 0.539 |
| GCTTGTATATCAAGGTTAAGAAAGACTAAGCTAA | 0.663 |
| ATATGTAGGTTAGCGGGTCATTCAGTTTGCGCAT | 1.16 |
| CGTCCAAGGTCGATGCTAGGTCAGTGAAAGCATT | -0.458 |
| GCAGACAGGTGAAACGCAGGTTACTCAGGGTGGC | -0.748 |

| Sequence | PBM binding z-score |
| --- | --- |
| CGTCCAAGGTCATAGTAGGTCAGTGAAGACAGAT | 1.92 |
| ATCTCTAGGTAAGACTCAGTTCTGTGAAGAACGC | 1.02 |
| TCTCCTAGGTCAACGATGGTCAGCTAATCTGCTA | 0.663 |
| GGAATGAGGGCATTCGAGTTGATAGCATGGCGAT | -0.137 |
| GGAACGAGGGCAAGTTGAGAGCAGAGTTTGATGG | -0.172 |
| TCTTGTAAATCAACAGGAGGTTAAGAAAGATCGA | 0.881 |
| CTACCAAGGTGAACAAGATCGTTGATTACTATTC | 0.706 |
| ATCTGTAGGTAACAAGTTCAGTGAAAGAGAGGAC | 0.818 |
| CCGAGCAGGTTATGGGGCATTCAGGCAACGGTGA | -0.391 |
| GGAACGTGGGCAAGTTGATAGCAGAGTTTGATGG | -0.639 |
| TCGGGTAGGTTAGGGGCATTCAGAATGGCGTCGA | 0.423 |
| ACTGGGAGGACAAAGGTCAGAGCTACGCCAGTGA | 1.31 |
| CGTCCAAGGTCTATGCTAGGTCAGTGAAAGCATT | 0.289 |
| TCGAGAAGGTTACCAATGGGGCATTCAGCTTTCT | -0.803 |
| GCATATAGGTAATACAAGCTGAAAGTCCGATTGT | 0.388 |
| TCTTGTAGATCAACAAGAGGTTAAGAAAGATCGA | -0.225 |
| ACTAGCAGGCCATGGGTCACTCAAGATTAGTCCG | -0.392 |
| CGAACTAGGTAAGAACAGGACAGTGAAGGATGAT | -0.184 |
| ACTAGTTCGTCAGCTGAGGTCACACACAATTCGG | 1.82 |
| TAGCCTGGGTCATTGGGCCAGTATAGTACGCATC | -0.67 |
